The results in this text go back to PubChem BioAssay AID651551 (Sanford-Burnham Center for Chemical Genomics, 2012).

The assay concerns the target PEG-3 (UniProt Q6IN02). In words: GAPDH versus PEG-3 reporter suppression – cell-based, luminescence, counter-screen for PEG-3 promoter inhibitor project, SAR follow-up (AID 651551). The following applies: HeLa PEG-Prom / GAPDH luciferase reporter, 6 or 24 h, run 2, 24 h; at 99 µM (top of the series). (In general: Counterscreens check selectivity or assay interference.)
Regarding `O=C(Nc1nccs1)c1nn(-c2ccccc2)c(=O)c2ccccc12`, the inhibition % (higher = more inhibition) is 49.2%.

Regarding `CCn1cc(C(=O)NCc2ccco2)c(=O)c2cc(S(=O)(=O)N3CCCC3)ccc21`, the inhibition % (higher = more inhibition) came to 24%. For the compound `COc1ccc(-n2nc(C(=O)NCC(=O)Nc3cc(OC)c(OC)c(OC)c3)c3ccccc3c2=O)cc1OC`, the inhibition % (higher = more inhibition) is 40.8%. For the compound `Cc1nc(NC(=O)c2ccccc2)sc1-c1csc(Nc2cccc(Cl)c2C)n1`, the inhibition % (higher = more inhibition) was -15.2%.

`Cc1ccc(Cl)cc1Nc1nc(-c2sc(NC(=O)c3ccco3)nc2C)cs1`: the inhibition % (higher = more inhibition) turned out to be 1.6%. Then `COc1ccc(Cl)cc1Nc1nc(-c2sc(NC(=O)c3ccccc3)nc2C)cs1`, with 76.3%.

`O=C(Nc1nc2ccccc2s1)c1nn(-c2ccccc2)c(=O)c2ccccc12`: the inhibition % (higher = more inhibition) is -4.01%.

Take `Cc1cc(NC(=O)c2ccccc2C(F)(F)F)n(-c2nc3ccccc3[nH]2)n1`: the inhibition % (higher = more inhibition) came out at 91.9%.

For the compound `CCCn1nc(C(=O)Nc2nc(-c3ccccn3)cs2)c2ccccc2c1=O`, the inhibition % (higher = more inhibition) was 44.6%.

Regarding `CCn1nc(C(=O)Nc2nc(-c3ccccn3)cs2)c2ccccc2c1=O`, the inhibition % (higher = more inhibition) was 53.3%. As to `COc1ccccc1Nc1nc(-c2sc(NC(=O)c3ccco3)nc2C)cs1`, the inhibition % (higher = more inhibition) came out at 10%.

Regarding `CCCn1nc(C(=O)Nc2nc3ccccc3s2)c2ccccc2c1=O`, the inhibition % (higher = more inhibition) was determined as 18.4%. Then `O=C(Nc1nc(-c2ccccc2)cs1)c1nn(-c2ccccc2)c(=O)c2ccccc12`, with 21.2%; and `Cc1cc(NC(=O)c2cccc(C)c2C)n(-c2nc3ccccc3[nH]2)n1`, with 24%. The value for `Cc1nc(NC(=O)c2ccccc2)sc1-c1csc(Nc2ccccc2Cl)n1` was -54.5%. The value for `CCCn1nc(C(=O)Nc2nc(-c3ccncc3)cs2)c2ccccc2c1=O` was 40.8%; that for `Cc1cc(NC(=O)c2ccccc2C)n(-c2nc3ccccc3[nH]2)n1` was 11.5%.
